Where “and” joins values, the source holds several entries; their conditions need not be identical. Identical values can stand only once. Results filed as inconclusive are left out. Calls of active or inactive are those of the source. Unless noted, calls come from the whole dose curve.

A short description of assay [1]: qHTS for Inhibitors of ATXN expression: Validation of Cytotoxic Assay (AID 588349; active = well fitted curve in the direction sought with a large enough effect; an effect the other way counts as inactive or inconclusive; note: % is set by controls: 0 for no effect and ±100 for the full control effect). In a few lines:
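HEK293 cells treated with titrated compound for 72 hr at 37 degrees C; viability read as intracellular ATP by CellTiter Glo luminescence.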
For orientation: Quantitative high-throughput screening tests each substance at several concentrations.

The nature of assay [2]: qHTS for Inhibitors of ATXN expression: Validation (AID 588378; active = well fitted curve in the direction sought with a large enough effect; an effect the other way counts as inactive or inconclusive; note: series mostly up to about 57 µM; % is set by controls: 0 for no effect and ±100 for the full control effect; nearly all actives have a fitted effect of over 75% in size). Put shortly:
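Luciferase luminescence (Bright-Glo) from an ATXN2-FFLuc HEK293 line after 24 h compound exposure at 37 °C, preceded by a CellTiter-Fluor fluorescence viability read. Serial dilutions of a reference ATXN2 inhibitor and a luciferase inhibitor served as controls.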

In assay [3] the target is Estrogen receptor (Homo sapiens) (UniProt P03372). Description: qHTS assay for small molecule agonists of estrogen receptor alpha signaling (AID 588514).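 For activation: 0% = vehicle only and 100% = reference agonist.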 Note: nearly all actives have a fitted effect of over 70% in size. Note: potency is the fitted concentration of half-maximal effect. Put shortly:
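ER-alpha-UAS-bla GripTite HEK293 cells, 5000/well in 2% charcoal/dextran-stripped FBS medium, treated with compound titrations 18 h at 37 C. CCF4 beta-lactamase read by fluorescence after 2 h RT; normalised to 20 nM 17-beta-estradiol (100%) and DMSO (0%), Hill fit for EC50 and efficacy.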

The target is the same in assay [4]. Description: qHTS assay for small molecule antagonists of estrogen receptor alpha signaling (AID 588513; active = well fitted curve in the direction sought with a large enough effect in the signal ratio, with a control signal flat, not every such curve was filed as active; the % refers to the signal ratio; note: % is set by controls: 0 for no effect and ±100 for the full control effect). In a few lines:
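Antagonist mode: inhibition of 0.5 nM 17-beta-estradiol-driven beta-lactamase reporter in HEK 293 ER-alpha-UAS-bla cells, 18 h at 37C, CCF4 readout after 2 h at RT. Normalised to estradiol and DMSO; titration fitted to Hill.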

The target of assay [5] is Androgen receptor (Homo sapiens) (UniProt P10275). In words: qHTS assay for small molecule agonists of androgen receptor signaling (AID 588515; active = well fitted curve in the direction sought with a large enough effect in the signal ratio, with a control signal flat; the % refers to the signal ratio; note: % is set by controls: 0 for no effect and ±100 for the full control effect). The note with it: AR-UAS-bla HEK293, beta-lactamase ratio, agonist 16 h; stronger effect = higher value. In a few lines:
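EC50 and efficacy came from Hill fits of titrations (up to 92 uM) normalized to 30 nM R1881 as 100% and DMSO as 0%. Compound exposure was 16 h at 37 C on AR-UAS-bla HEK293 cells, with a 405/460/530 nm CCF4 fluorescence read.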

For assay [6] the target is unchanged. In words: qHTS assay for small molecule antagonists of androgen receptor signaling (AID 588516; active = well fitted curve in the direction sought with a large enough effect in the signal ratio, with a control signal flat, not every such curve was filed as active; the % refers to the signal ratio; note: % is set by controls: 0 for no effect and ±100 for the full control effect). Put shortly: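 Antagonist mode: inhibition of R1881-stimulated (10 nM final) bla reporter in GeneBLAzer AR HEK 293 cells, 16 h at 37C, compounds titrated. IC50 and efficacy from Hill-equation fits of 405/460–530 nm FRET ratios.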
Assay [7] concerns the target Peroxisome proliferator-activated receptor delta (Homo sapiens) (UniProt Q03181). In words: qHTS assay for small molecule agonists of peroxisome proliferator-activated receptor delta signaling (AID 588534).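 Note: 0% = DMSO basal wells and 100% = positive control agonist at 10 µM.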 Put shortly:
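Cells carrying a PPAR-delta beta-lactamase reporter were treated with compounds for 18 h at 37 °C in agonist mode. CCF4 fluorescence was read after 2 h; EC50 and efficacy from Hill fits.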

Assay [8] is described as follows: qHTS assay for small molecule antagonists of peroxisome proliferator-activated receptor delta signaling (AID 588535).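 Note: cells co-treated with a PPAR-delta agonist as stimulator during compound exposure.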 Particulars: HEK293T PPARd-UAS-bla, beta-lactamase FRET ratio, 18 h; 460 nm channel. Put shortly:
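HEK293T PPAR-delta-UAS-bla cells, 4000/well, 2% charcoal/dextran FBS; 5 h 37 C; cpd titration; 18 h 37 C; CCF4 2 h RT; FI 460/530 nm; Hill fit → IC50, efficacy.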

In assay [9] the target is DNA dC->dU-editing enzyme APOBEC-3G (Homo sapiens) (UniProt Q9HC16). Description: qHTS for inhibitors of Vif-A3G interactions: Validation (AID 588379; active = well fitted curve in the direction sought with a large enough effect; an effect the other way counts as inactive or inconclusive; note: 0% is about no effect). In a few lines:
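HeLa cells stably expressing Vif and A3G-eYFP, 700 cells/well, incubated overnight at 37 deg C, then exposed to compound overnight at 37 deg C. Inhibition of Vif-mediated degradation read as increased yellow fluorescence (Ex 488/Em 500-530) by laser-scanning cytometry.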

Assay [10] deals with Bile acid receptor (Homo sapiens) (UniProt Q96RI1). Description: qHTS assay for small molecule agonists of farnesoid X receptor signaling (AID 588527).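 Note: series mostly up to about 77 µM; 0% = vehicle basal and 100% = reference agonist.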 Particulars: HEK293T FXR-UAS-bla, beta-lactamase ratio, 16 h; stronger effect = higher value. In a few lines: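 Read-out: beta-lactamase reporter fluorescence with CCF4 substrate in GeneBLAzer FXR-UAS-bla HEK293T cells, after 16 h compound exposure at 37 C. Response scaled between DMSO basal (0%) and chenodeoxycholic acid at 100 uM (100%).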
Bile acid receptor (Homo sapiens), sequence (Q96RI1 whole entry, looked up): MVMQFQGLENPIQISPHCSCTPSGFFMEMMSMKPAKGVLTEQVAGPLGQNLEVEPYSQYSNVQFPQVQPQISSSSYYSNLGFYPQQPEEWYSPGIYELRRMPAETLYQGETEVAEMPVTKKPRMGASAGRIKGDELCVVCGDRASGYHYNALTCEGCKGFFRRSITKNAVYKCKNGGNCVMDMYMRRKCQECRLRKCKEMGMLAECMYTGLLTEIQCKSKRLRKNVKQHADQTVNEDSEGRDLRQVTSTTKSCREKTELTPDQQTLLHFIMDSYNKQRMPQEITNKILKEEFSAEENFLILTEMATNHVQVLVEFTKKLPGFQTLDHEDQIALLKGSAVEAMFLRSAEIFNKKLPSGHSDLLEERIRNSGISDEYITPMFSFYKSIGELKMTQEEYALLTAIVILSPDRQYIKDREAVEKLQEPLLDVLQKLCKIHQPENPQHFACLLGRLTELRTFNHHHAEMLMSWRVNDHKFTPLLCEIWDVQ

Androgen receptor (Homo sapiens), sequence (P10275 whole entry, looked up): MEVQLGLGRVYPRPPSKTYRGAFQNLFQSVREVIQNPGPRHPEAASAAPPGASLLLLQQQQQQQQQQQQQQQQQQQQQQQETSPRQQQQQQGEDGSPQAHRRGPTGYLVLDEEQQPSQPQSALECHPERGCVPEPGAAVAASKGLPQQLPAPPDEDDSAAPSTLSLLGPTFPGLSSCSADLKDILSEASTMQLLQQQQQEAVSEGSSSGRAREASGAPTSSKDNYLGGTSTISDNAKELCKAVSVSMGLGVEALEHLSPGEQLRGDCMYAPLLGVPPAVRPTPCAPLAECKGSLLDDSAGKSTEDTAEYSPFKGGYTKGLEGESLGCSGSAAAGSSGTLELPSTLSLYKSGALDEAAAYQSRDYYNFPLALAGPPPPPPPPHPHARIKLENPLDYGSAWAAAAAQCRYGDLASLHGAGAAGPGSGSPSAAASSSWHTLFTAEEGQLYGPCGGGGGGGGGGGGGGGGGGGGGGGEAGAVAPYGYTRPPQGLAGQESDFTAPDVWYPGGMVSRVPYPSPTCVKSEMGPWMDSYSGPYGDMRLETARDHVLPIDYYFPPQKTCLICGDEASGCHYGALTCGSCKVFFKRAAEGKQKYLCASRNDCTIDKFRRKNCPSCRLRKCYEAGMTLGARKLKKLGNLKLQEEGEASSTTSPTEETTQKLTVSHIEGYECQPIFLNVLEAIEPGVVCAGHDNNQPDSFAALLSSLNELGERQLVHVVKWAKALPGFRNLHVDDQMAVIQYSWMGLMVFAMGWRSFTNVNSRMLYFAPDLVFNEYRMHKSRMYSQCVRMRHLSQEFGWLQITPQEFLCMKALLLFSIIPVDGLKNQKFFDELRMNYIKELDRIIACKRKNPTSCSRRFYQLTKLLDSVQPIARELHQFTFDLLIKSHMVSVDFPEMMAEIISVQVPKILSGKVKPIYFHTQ
DNA dC->dU-editing enzyme APOBEC-3G (Homo sapiens), sequence (Q9HC16 whole entry, looked up): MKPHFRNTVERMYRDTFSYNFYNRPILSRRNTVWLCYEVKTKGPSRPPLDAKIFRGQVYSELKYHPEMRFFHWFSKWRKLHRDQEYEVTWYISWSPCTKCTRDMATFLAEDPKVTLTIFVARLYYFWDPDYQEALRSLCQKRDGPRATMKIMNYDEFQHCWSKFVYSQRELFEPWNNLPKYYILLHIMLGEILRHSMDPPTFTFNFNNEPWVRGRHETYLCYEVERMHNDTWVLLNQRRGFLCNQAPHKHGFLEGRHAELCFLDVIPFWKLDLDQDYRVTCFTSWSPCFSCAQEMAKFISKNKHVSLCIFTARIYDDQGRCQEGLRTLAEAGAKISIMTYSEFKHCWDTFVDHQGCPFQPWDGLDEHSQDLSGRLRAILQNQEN
Estrogen receptor (Homo sapiens), sequence (P03372 whole entry, looked up): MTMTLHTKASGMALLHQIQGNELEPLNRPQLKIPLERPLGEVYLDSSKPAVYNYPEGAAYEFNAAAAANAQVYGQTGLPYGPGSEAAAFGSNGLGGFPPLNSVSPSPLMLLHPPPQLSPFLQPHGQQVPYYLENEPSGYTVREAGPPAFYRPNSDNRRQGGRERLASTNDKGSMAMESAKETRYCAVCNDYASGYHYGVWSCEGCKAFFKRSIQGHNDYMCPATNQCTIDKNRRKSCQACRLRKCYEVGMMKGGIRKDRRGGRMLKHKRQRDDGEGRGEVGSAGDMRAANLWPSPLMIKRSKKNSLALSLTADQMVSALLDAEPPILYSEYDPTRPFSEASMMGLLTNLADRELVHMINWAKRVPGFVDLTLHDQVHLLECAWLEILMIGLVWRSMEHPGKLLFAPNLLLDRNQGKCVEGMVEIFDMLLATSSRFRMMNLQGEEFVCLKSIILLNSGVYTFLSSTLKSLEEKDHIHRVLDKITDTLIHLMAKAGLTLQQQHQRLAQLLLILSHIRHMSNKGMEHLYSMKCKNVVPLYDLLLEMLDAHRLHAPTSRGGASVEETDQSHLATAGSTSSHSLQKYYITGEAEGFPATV
Peroxisome proliferator-activated receptor delta (Homo sapiens), sequence (Q03181 whole entry, looked up): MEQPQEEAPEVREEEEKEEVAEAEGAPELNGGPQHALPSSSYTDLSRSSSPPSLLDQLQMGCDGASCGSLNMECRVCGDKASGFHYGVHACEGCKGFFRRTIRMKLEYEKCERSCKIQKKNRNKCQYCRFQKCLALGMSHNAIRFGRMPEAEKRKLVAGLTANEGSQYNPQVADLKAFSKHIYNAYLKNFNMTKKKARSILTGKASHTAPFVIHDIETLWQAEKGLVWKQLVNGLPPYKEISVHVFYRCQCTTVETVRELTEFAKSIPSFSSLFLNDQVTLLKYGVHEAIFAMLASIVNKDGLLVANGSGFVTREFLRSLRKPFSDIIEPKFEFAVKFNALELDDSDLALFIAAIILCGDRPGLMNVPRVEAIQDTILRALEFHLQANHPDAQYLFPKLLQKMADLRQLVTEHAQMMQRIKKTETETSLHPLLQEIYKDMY

Take `COc1ccc2c(c1OC)C(=O)O[C@H]2[C@@H]1c2cc3c(cc2CCN1C)OCO3`: the call in assay [1] and in assay [2] was inactive.

Regarding `C[C@]12CCC(=O)C=C1CC[C@@H]1[C@@H]2CC[C@@]2(C)[C@H]1CC[C@]2(C)O`, the Potency in [3] is 12.6 µM (active).

For the molecule `Nc1ccccc1C(=O)O`, in assay [4], the molecule was classed as inactive. The Potency entry in assay [3] is “inactive”.

Consider `CCOC(=O)CC(SP(=S)(OC)OC)C(=O)OCC` (stereo not drawn), for which the molecule was classed as inactive in [4], in [6] and in assay [7]. Moreover, the Potency entry in assay [3] was “inactive”. For the same molecule, the activation in [5] was 17.2% (inactive) and 0.217% (inactive) and -5.72% (inactive). Also, in assay [8], the max response was determined as 0.513%.

With `CC(C)(C)NCC(O)c1ccccc1Cl` (stereo not drawn), the outcome in assay [1] and in assay [2] was inactive.

Turning to `CC1(C)C(C=C(Cl)Cl)C1C(=O)OC(C#N)c1cccc(Oc2ccccc2)c1` (stereo not drawn), the Potency entry in [3] was “inactive”.

For `C=CCN1C[C@H](C)N([C@H](c2ccc(C(=O)N(CC)CC)cc2)c2cccc(OC)c2)C[C@H]1C`, the call in assay [9] was inactive.

Turning to `COP(=S)(OC)Oc1ccc(SC)c(C)c1`, the molecule was classed as inactive in [4]. Further, the Potency entry in assay [3] was “inactive”. Besides, the max response in assay [8] came to 3.56%.

As for `CCCCC/C=C\C/C=C\C/C=C\C/C=C\CCCC(=O)NCC(=O)O`, the molecule was called inactive in [1] and in assay [2].

Take `CC(C)NC(C)C`: in [4], the call was inactive. Moreover, the Potency result in assay [3] is “inactive”.

Regarding `O=C(O)CCCc1ccc(N(CCCl)CCCl)cc1`, the result in assay [1], in assay [2], in assay [4] and in [7] was inactive. For the same molecule, the Potency result in [3] is “inactive”. The activation in assay [10] was -2.97% (inactive) and 0.833% (inactive). For the same molecule, the max response in assay [8] is 26.1%.

Consider `CC(C)(C)CC(C)(C)c1ccc(OCCOCC[N+](C)(C)Cc2ccccc2)cc1`, for which, in assay [10], the activation is -1.62% (inactive).

With `NCCc1ccc(O)cc1`, the molecule was called inactive in [1], in assay [2] and in assay [4]. In addition, the Potency result in assay [3] is “inactive”. Moreover, in [8], the max response was -1.35%.

Turning to `CN1C[C@H](C(=O)N[C@]2(C)O[C@@]3(O)[C@@H]4CCCN4C(=O)[C@H](Cc4ccccc4)N3C2=O)C=C2c3cccc4[nH]cc(c34)C[C@H]21`, the call in [4] was inactive. Further, the Potency result in assay [3] is “inactive”. In addition, the activation in assay [10] was 2.53% (inactive).

As for `COc1cc(OC)c(OC)cc1C=O`, the molecule was classed as inactive in assay [4]. In [3], the Potency entry is “inactive”. In addition, the activation in assay [5] is -8.64% (inactive).

As for `CCC1(c2ccc(N)cc2)CCC(=O)NC1=O` (stereo not drawn), the outcome in assay [1] and in [2] was inactive.

Regarding `CC(=O)O[C@H]1C(=O)[C@@]2(C)[C@H]([C@H](OC(=O)c3ccccc3)[C@]3(O)C[C@H](OC(=O)[C@H](O)[C@@H](NC(=O)c4ccccc4)c4ccccc4)C(C)=C1C3(C)C)[C@]1(OC(C)=O)CO[C@@H]1C[C@@H]2O`, the activation in [10] was 3.09% (inactive).

On to `CCCCCCCC(=O)OCC(COC(=O)CCCCCCC)OC(=O)CCCCCCC`, for which the activation in assay [10] is -2.1% (inactive).

On to `Oc1ccccc1`, for which the activation in assay [10] was 0.295% (inactive) and -0.629% (inactive) and -5.57% (inactive).

For the molecule `O=C(Oc1ccccc1)c1ccccc1O`, the molecule was classed as inactive in assay [4].

With `C[C@]12CCC(=O)C=C1CC[C@@H]1[C@@H]2CC[C@]2(C)C(=O)CC[C@@H]12`, the result in assay [4] and in assay [7] was inactive. Also, the activation in assay [10] is -2.26% (inactive).

For the molecule `O=c1[nH]oc2c1CCNC2`, the call in assay [1], in assay [2] and in [9] was inactive.

As for `Clc1cccc(SC2CCNCC2)n1`, the outcome in [9] was inactive.

With `CC(NC(C)(C)C)C(=O)c1cccc(Cl)c1` (stereo not drawn), the molecule was classed as inactive in [1] and in assay [2].

On to `CCC(C)(C)c1ccc(O)cc1`, for which the result in [4] was inactive. Further, in assay [10], the activation is -0.511% (inactive) and -0.445% (inactive).

Take `O=P1(N(CCCl)CCCl)NCCCO1` (stereo not drawn): the molecule was classed as inactive in assay [1], in [2], in [4] and in assay [7]. Besides, the Potency result in assay [3] was “inactive”. Also, the activation in assay [10] is -1.19% (inactive) and 1.86% (inactive). Also, the max response in assay [8] was 34.9% and 30.3%.

Regarding `C=C(C)[C@H]1CN[C@H](C(=O)O)[C@H]1CC(=O)O`, the result in assay [1] and in assay [2] was inactive.

With `CC(C)c1cccc(C(C)C)c1O`, the result in assay [1], in [2], in assay [4], in [6] and in assay [7] was inactive. In assay [3], the Potency result was “inactive”. Moreover, in assay [5], the activation was -6.9% (inactive). Also, the max response in [8] is -11.4%.

For the molecule `Cc1ncsc1CCCl`, the call in assay [1], in [2] and in [9] was inactive.

On to `CN1C(=O)CCS(=O)(=O)C1c1ccc(Cl)cc1` (stereo not drawn), for which the outcome in assay [1] and in assay [2] was inactive.

Consider `Nc1ccc([As](=O)(O)O)cc1`, for which the Potency in [3] was 15.8 µM (active). Further, the max response in assay [8] was -12.8%.

For the molecule `COP(=S)(OC)Oc1cc(Cl)c(Cl)cc1Cl`, the Potency result in assay [3] is “inactive”. Further, the result in assay [7] was inactive. The max response in assay [8] amounted to 28.8%.

Turning to `CC(C)N(CCC(C(N)=O)(c1ccccc1)c1ccccn1)C(C)C` (stereo not drawn), the molecule was called inactive in [1] and in [2].

On to `O=C(CCCN1CCC2(CC1)C(=O)NCN2c1ccccc1)c1ccc(F)cc1`, for which the result in assay [2] and in [9] was inactive.

With `COC(=O)C(c1ccccc1)C1CCCCN1` (stereo not drawn), the Potency result in [3] is “inactive”. The activation in [5] is 0.332% (inactive); in assay [10], -2.4% (inactive). Also, the outcome in [6] was inactive.

The values above are taken from PubChem BioAssay (NCATS).
